Screens from PubChem.
Beta apoptosis = inhibitors of cytokine-induced beta cell apoptosis, primary screen, luminescence | protection from apoptosis, % (no concentration beside the values) | INS-1E cytokine-induced death, ATP luminescence, 48 h; percent of positive-control rescue, neutral wells zero | AID 435005, 2010 | 300,000 compounds, 0.8% hits;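 active = Every replicate reaches about 75%, or at least half do and their mean reaches it too, limit read from the data; inconclusive = At least half of replicates reach the limit but their mean does not; inactive = Under half of replicates reach the limit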;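 also: 0% = cytokine-treated negative control wells and 100% = positive control rescue; higher means more ATP so stronger rescue from cytokine killing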
Mdm2 MdmX PPI = inhibitors of human Mdm2-MdmX association, primary screen, cell-based, luminescence, split luciferase, SaOS-2, uHTS | AID 485346, 2010 | 330,000 compounds, 3% hits | inhibition, % at 8 µM | SaOS-2 split-luciferase Mdm2/MdmX complementation | Protein Mdm4 (Homo sapiens) + E3 ubiquitin-protein ligase Mdm2 (Homo sapiens), …;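 active = inhibition of at least 50% at 8 µM in the primary screen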
Target sequence (O15151 whole entry, looked up): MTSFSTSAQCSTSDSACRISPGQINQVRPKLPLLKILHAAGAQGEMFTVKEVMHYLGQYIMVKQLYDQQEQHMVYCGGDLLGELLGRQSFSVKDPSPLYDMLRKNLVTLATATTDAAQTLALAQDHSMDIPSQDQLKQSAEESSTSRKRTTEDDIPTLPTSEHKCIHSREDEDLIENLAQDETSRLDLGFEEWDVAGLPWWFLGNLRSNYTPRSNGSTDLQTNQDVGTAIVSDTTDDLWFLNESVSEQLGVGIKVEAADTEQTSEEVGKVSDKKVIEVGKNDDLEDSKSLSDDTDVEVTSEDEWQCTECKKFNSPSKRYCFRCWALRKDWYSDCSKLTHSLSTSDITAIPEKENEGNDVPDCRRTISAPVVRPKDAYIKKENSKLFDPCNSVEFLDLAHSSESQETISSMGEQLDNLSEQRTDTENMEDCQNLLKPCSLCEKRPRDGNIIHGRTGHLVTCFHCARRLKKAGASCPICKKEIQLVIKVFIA
Target sequence (Q00987 whole entry, looked up): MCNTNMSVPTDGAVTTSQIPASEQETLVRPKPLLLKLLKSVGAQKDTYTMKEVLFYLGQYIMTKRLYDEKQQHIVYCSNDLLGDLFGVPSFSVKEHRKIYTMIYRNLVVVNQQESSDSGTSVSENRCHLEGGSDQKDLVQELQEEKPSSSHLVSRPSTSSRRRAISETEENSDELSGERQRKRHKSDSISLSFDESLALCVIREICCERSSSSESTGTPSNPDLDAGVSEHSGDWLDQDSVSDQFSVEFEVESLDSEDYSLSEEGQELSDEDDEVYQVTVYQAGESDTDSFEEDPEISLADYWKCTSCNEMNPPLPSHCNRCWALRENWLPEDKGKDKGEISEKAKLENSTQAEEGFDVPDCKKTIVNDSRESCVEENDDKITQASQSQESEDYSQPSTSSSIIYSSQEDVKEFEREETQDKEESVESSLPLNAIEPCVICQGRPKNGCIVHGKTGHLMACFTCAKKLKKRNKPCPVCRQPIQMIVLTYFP
A1 inh = caspase 3/7 activation in MEF A1-2A-BIM cells, primary screen, A1 inhibitor project, cell-based, luminescence, HTS; Caspase-Glo 3/7 luminescence, 3 h; percent of clofoctol response, vehicle zero; 330,000 compounds, 0.066% hits; caspase activation, % (no concentration beside the values);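 active = over half of replicate activation scores above 10%, or exactly half above 10 with the replicate mean above 10; inconclusive = replicate mean below 10 yet half the replicates above 10; inactive = over half of replicates below 10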
CSC inhib = cancer stem cell viability inhibitors, primary screen, luminescence; 300,000 compounds, 1.1% hits; inhibition, % at 7.5 µM; cancer stem cell-like cells viability; in the data active = inhibition above about 75%; inconclusive = no clear call, values can overlap the other calls; tested in HMLE shEcad cells
aSyn 5UTR inh = MLPCN primary screen, SNCA 5' untranslated region. alpha-synuclein 5'UTR reporter, inhibitor activity. inhibition, % (tested at 7.5 µM). 300,000 compounds, 0.82% hits. AID 1813, 2009; in the data active = inhibition above about 60%; inconclusive = no clear call, values can overlap the other calls;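 also: H4 neuroglioblastoma cells stably carrying SNCA 5'UTR luciferase fusion; 0% = DMSO wells and 100% = positive control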
Mdm2 MdmX conf = Mdm2-MdmX complex disruptors, retested hits, confirmation, luminescence, single concentration. shares compounds with Mdm2 MdmX PPI. Mdm2-MdmX binding, luminescent assay. inhibition, % at 8 µM. 10,000 compounds, 55% hits; in the data active = inhibition above about 40%
FLuc counter = full-length luciferase signal inhibition, confirmation, counter-screen for Mdm2/MdmX interaction inhibitor project, cell-based, single concentration, SaOS-2; inhibition, % at 8 µM; shares compounds with Mdm2 MdmX PPI; 6,200 compounds, 77% hits; AID 504607, 2011; SaOS-2 full-length luciferase counterscreen, luminescence;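 active = mean inhibition at 8 µM reaching about 37%, which flags the compound as non-specific, limit read from the data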;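 also: p53-null SaOS-2 cells with luciferase driven by a doxycycline-inducible promoter; compound on cells about two nights before reading with doxycycline added after day one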
* hit, by the source's call; ? = inconclusive; / = no result shown. Sampled rows, rich in hits. Any-hit rate of the full collection: about 4.1%.

SMILES | Beta apoptosis | Mdm2 MdmX PPI | A1 inh | CSC inhib | aSyn 5UTR inh | Mdm2 MdmX conf | FLuc counter
CC(=O)c1ccc(-n2c(C)c(C(C)=O)c3cc(O)ccc32)cc1 | -18 | 62* | 0 | -9 | -15 | 65* | 48*
CNC[C@H](Cc1cccc2ccccc12)NC[C@H](CCSC)NCC1CCC(C(C)(C)C)CC1 (some centres undefined) | -1 | 60* | -1 | 90* | / | 5 | /
CCc1ccc(-c2cc(C(=O)N/N=C/c3c[nH]c4ccccc34)[nH]n2)cc1 | 15 | 62* | 0 | ? | -3 | 51* | 101*
CC(=O)c1cccc(NC(=O)NC(C)c2ccc3c(c2)OCO3)c1 (centres undefined) | 0 | 7 | -1 | 0 | -5 | / | /
Cc1cc(C)c(OCC(=O)OCC(=O)N2CCCc3ccccc32)c(C)c1 | -4 | 4 | 0 | -12 | 8 | / | /
CCC(=O)N/C(N)=N/c1nc(C)c2cc(C)c(C)cc2n1 | 31 | 74* | ? | 44 | 42 | 57* | 69*
Cc1ccc(NC(=O)[C@H](Cc2c[nH]c3ccccc23)NC(=O)[C@@H]2Cc3ccccc3CN2)c(C)c1 | -3 | 97* | 1 | -13 | 23 | 82* | 49*
COc1cccc(/C=N/Nc2nc3ccccc3[nH]2)c1O | 94* | 61* | -4 | 68 | 33 | 40* | 61*
Cc1ccccc1COc1cccc(/C=N/NC(=O)c2nnn(-c3nonc3N)c2C)c1 | 10 | 51* | 1 | -1 | -36 | 40 | 87*
COc1cccc(-n2c(SCC(=O)N3CCCCC3)nc3c([nH]c4ccccc43)c2=O)c1 | / | 79* | 1 | -3 | 23 | 31 | /
COc1ccc(C(=O)COC(=O)c2sccc2C)cc1OC | -1 | 13 | -1 | -21 | / | / | /
COc1ccc(C(=O)NNC(=O)c2ccc(F)c(S(=O)(=O)N3CCOCC3)c2)cc1 | -6 | -1 | -1 | -9 | / | / | /
CCCOc1ccc(C(=O)N(CC(C)C)c2c(N)n(Cc3ccccc3)c(=O)[nH]c2=O)cc1 | 1 | -3 | 1 | -17 | 12 | / | /
C/C(=N\Nc1nc(-c2ccccc2O)nc2ccccc12)c1ccccc1 | 17 | 18 | 0 | -12 | -91 | / | /
C[C@H](CO)N1C[C@H](C)[C@H](CN(C)Cc2ccc(-c3ccccc3)cc2)Oc2ccc(NS(=O)(=O)c3ccccc3)cc2CC1=O | -5 | 85* | 3 | 97* | / | 9 | /
COc1ccc2nc(NC(=O)CSc3nnc(C)s3)sc2c1 | -6 | 80* | -3 | -9 | -78 | -22 | /
O=C(C[C@H]1C/C=C\C[C@@H](Cc2ccc(F)cc2)C(=O)O[C@H](c2ccccc2)CNC1=O)N[C@@H](CO)Cc1ccccc1 | 2 | -2 | -1 | / | / | / | /
CCC(C)Sc1ccc([C@@H]2[C@@H]3C(=O)N(C)C(=O)[C@@H]3[C@]3(C(=O)OC)CCCCN23)cc1 (some centres undefined) | 0 | 28 | 0 | 21 | 2 | / | /
Cc1cc(SCC(=O)c2ccc(O)c(O)c2)n2nc(C)c(-c3ccccc3)c2n1 | 0 | 52* | 2 | 119* | 2 | 57* | 54*
O=C(Cn1c(=O)n(-c2cccc(C(F)(F)F)c2)c(=O)c2sccc21)NCC1CCCO1 (centres undefined) | 3 | 1 | 0 | -1 | 6 | / | /
CC(C)CC(Nc1ncnc2scc(-c3ccccc3)c12)C(=O)O (centres undefined) | -2 | 25 | 0 | -1 | -5 | / | /
Cc1ccc(Cc2c(C)c(C#N)c3[nH]c4ccccc4n3c2=O)cc1 | 77* | 65* | 1 | 32 | 23 | 55* | 36
O=C(Nc1ccc2nc3n(c(=O)c2c1)CCCCC3)C(=O)N1CCN(c2ccc(F)cc2)CC1 | -4 | 38 | 0 | 31 | 23 | / | /
CCCn1c(C(C)Nc2nc(-c3ccc(OC)cc3)cs2)nc2ccccc21 (centres undefined) | -12 | 3 | -1 | / | 10 | / | /
NC(=O)C1CCCN(CC(=O)Nc2cc(S(=O)(=O)N3CCOCC3)ccc2N2CCCC2)C1 (centres undefined) | 1 | -20 | 1 | / | / | / | /
CCN1C(=O)[C@H]2[C@@H](c3ccc(-c4ccc(Cl)c(Cl)c4)cc3)N3CCCC[C@@]3(C(=O)OC)[C@H]2C1=O | 9 | 66* | -2 | 43 | -25 | 24 | /
Cc1cc(N2CCN(C)CC2)nc2ccc(NC(=O)c3ccc4c(c3)OCO4)cc12 | -13 | 55* | -1 | 19 | / | 17 | /
